Laboratory results: PMC3218832

What was measured:
Test in all cases: protein binding microarray; high values mean tight binding
Conditions in all cases: dsDNA, one strand shown
RELARELA (p65 homodimer) = RELARELA (p65 homodimer) (Homo sapiens, UniProt Q04206 1-307)
p50p50 homodimer = p50p50 homodimer (Homo sapiens, UniProt P19838 7-356)
p52p52 homodimer = molecular target: T1, p52p52 homodimer (Homo sapiens, UniProt Q00653 4-332)
T1 sequence: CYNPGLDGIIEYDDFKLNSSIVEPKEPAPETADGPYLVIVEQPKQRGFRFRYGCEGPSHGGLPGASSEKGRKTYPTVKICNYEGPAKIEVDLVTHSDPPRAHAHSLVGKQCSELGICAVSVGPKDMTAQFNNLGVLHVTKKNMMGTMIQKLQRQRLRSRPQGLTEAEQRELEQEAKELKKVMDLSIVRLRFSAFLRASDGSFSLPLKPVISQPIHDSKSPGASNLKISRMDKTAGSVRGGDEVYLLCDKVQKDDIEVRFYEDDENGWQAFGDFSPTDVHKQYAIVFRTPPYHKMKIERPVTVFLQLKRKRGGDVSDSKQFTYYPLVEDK

[1] = molecular target: RELA (p65) subunit of heterodimer;p50 subunit (Homo sapiens;Homo sapiens, UniProt Q04206;P19838 1-307;7-356)
[2] = molecular target: RELA (p65) subunit of heterodimer;p52 subunit (Homo sapiens;Homo sapiens, UniProt Q04206;Q00653 1-307;4-332)
RELB subunit;p50 subunit = RELB subunit;p50 subunit (Homo sapiens;Homo sapiens, UniProt Q01201;P19838 120-401;7-356)
RELB subunit;p52 subunit = molecular target: T2, RELB subunit;p52 subunit (Homo sapiens;Homo sapiens, UniProt Q01201;Q00653 120-401;4-332)
T2 sequence 1: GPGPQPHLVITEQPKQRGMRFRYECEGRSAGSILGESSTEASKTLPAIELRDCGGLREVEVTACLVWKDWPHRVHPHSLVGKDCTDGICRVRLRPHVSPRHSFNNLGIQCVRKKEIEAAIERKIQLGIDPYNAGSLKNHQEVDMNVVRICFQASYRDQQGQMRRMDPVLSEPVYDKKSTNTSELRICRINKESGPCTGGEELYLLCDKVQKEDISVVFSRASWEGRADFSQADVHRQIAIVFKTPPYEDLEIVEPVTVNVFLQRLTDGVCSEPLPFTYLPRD
T2 sequence 2: T1 sequence

[3] = molecular target: C-Rel subunit;p50 subunit (Homo sapiens;Homo sapiens, UniProt Q04864;P19838 1-285;7-356)
[4] = molecular target: T3, C-Rel subunit;p52 subunit (Homo sapiens;Homo sapiens, UniProt Q04864;Q00653 1-285;4-332)
T3 sequence 1: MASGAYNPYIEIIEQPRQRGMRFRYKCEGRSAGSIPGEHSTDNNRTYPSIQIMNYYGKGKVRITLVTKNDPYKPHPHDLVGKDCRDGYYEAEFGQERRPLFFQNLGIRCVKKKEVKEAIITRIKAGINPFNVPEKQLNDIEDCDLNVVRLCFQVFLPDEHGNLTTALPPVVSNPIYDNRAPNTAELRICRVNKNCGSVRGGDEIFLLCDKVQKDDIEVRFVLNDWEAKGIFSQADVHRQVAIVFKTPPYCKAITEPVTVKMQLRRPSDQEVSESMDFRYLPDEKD
T3 sequence 2: T1 sequence

Sequence of RELA (p65) subunit of heterodimer;p50 subunit (Q04206 1-307, chain 1 of 2): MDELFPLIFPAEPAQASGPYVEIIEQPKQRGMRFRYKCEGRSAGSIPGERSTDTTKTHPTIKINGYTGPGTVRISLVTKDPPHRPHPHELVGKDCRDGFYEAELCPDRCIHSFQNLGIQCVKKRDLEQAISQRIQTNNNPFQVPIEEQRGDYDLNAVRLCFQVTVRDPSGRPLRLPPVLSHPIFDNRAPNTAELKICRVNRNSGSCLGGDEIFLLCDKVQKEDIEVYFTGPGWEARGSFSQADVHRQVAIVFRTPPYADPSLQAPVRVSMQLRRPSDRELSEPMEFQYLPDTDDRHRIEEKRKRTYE
Sequence of RELA (p65) subunit of heterodimer;p50 subunit (P19838 7-356, chain 2 of 2): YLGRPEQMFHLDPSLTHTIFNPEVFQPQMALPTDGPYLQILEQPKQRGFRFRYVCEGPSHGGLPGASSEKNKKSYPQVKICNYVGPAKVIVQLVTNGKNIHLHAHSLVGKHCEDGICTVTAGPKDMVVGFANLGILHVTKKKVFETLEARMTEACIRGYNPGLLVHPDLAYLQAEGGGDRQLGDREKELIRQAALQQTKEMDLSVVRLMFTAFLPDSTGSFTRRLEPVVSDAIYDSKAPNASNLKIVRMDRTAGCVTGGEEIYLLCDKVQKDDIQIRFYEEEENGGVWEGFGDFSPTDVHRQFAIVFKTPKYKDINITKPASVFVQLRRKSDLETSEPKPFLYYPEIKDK
Sequence of RELARELA (p65 homodimer) (Q04206 1-307): as the sequence (Q04206 1-307, chain 1 of 2) above
Sequence of p50p50 homodimer (P19838 7-356): as the sequence (P19838 7-356, chain 2 of 2) above

Sequence	binding signal (RELARELA (p65 homodimer))	binding signal (p50p50 homodimer)	binding signal (p52p52 homodimer)	binding signal [1]	binding signal [2]	binding signal (RELB subunit;p50 subunit)	binding signal (RELB subunit;p52 subunit)	binding signal [3]	binding signal [4]
AAGAGAGCCCC	-0.68 z-score	0.339 z-score	0.122 z-score	0.109 z-score	-0.015 z-score	-0.0342 z-score	-0.125 z-score	0.0932 z-score	0.00397 z-score
CGGGAACTCCT	1.67 z-score	0.314 z-score	0.181 z-score	0.357 z-score	0.17 z-score	-0.0239 z-score	0.0296 z-score	0.188 z-score	0.424 z-score
CAAAGCCTCCC	-0.873 z-score	-0.992 z-score	-0.631 z-score	-0.874 z-score	-0.823 z-score	-0.859 z-score	-0.707 z-score	-1.19 z-score	-0.839 z-score
GAGGGCATCCC	0.359 z-score	-0.785 z-score	-0.256 z-score	-0.318 z-score	-0.398 z-score	-0.647 z-score	-0.505 z-score	-0.179 z-score	-0.277 z-score
GGGGTAACCCT	1.24 z-score	0.343 z-score	1.02 z-score	0.666 z-score	1.02 z-score	0.227 z-score	0.871 z-score	0.285 z-score	0.871 z-score
AGGATAGCCCT	-0.44 z-score	-1.05 z-score	-0.582 z-score	-0.78 z-score	-0.902 z-score	-0.841 z-score	-0.772 z-score	-0.982 z-score	-0.688 z-score
CGAAATCCCCC	1.7 z-score	1.64 z-score	2.27 z-score	2.33 z-score	2.13 z-score	2.58 z-score	2.42 z-score	1.83 z-score	2.36 z-score
